Results on 37 compounds are retold here after the supplement of paper PMC7695840.

Where a name gives a salt, the structure may show the parent alone.

In test [1] the test system is Staphylococcus aureus MW2 delta-mecA (mecA-). As to the kind of experiment: normalized GFP fluorescence (growth of mecA- strain) (fraction of control range); higher = more growth of mecA- strain. The note with it: compound concentration: 150 uM; cefoxitin: subinhibitory; fluorescent label: GFP. In short, it runs like this:
(§1)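 Two pre-induced S. aureus MW2 strains, one with the gene labeled by DsRed and one lacking it labeled by GFP, were mixed 1:1 in LB with a subinhibitory antibiotic dose set daily. The mix went at 5 µL/well onto 150 μM compound (1.5% DMSO) in 1536-well plates, single replicate, and grew unshaken 20 h at 37 °C, 90% humidity. DsRed (540/590) and GFP (485/520) values were scaled per plate between single-strain control medians, and plates with high untreated ratios or rows with DsRed/GFP >10 were left out.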

In test [2] the test system is Staphylococcus aureus MW2 (mecA+). As to the kind of experiment: normalized DsRed fluorescence (growth of mecA+ strain) (fraction of control range); higher = more growth of mecA+ strain. The conditions noted are these: compound concentration: 150 uM; cefoxitin: subinhibitory; fluorescent label: DsRed. Put shortly: as §1

Regarding `O=C(CCCN1CC=C(n2c(=O)[nH]c3ccccc32)CC1)c1ccc(F)cc1`, the “normalized GFP fluorescence” value in test [1] stood at 0.664. Also, the “normalized DsRed fluorescence” value in test [2] stood at 0.702.
Consider `Cc1cc2nc3c(=O)[nH]c(=O)nc-3n(CC(O)C(O)C(O)COP(=O)(O)O)c2cc1C` (centres undefined), for which the “normalized GFP fluorescence” value in test [1] worked out at 0.933. Moreover, the “normalized DsRed fluorescence” value in test [2] was 0.535.
Take `Cc1cc(C#N)cc(C)c1Oc1nc(Nc2ccc(C#N)cc2)nc(N)c1Br` [Etravirine (TMC125)]: the “normalized GFP fluorescence” value in test [1] was determined as 0.423. The “normalized DsRed fluorescence” value in test [2] came to 0.589.
As for `CC1(C)[C@@H](O[C@H]2O[C@H](C(=O)O)[C@@H](O)[C@H](O)[C@H]2O[C@@H]2O[C@H](C(=O)O)[C@@H](O)[C@H](O)[C@H]2O)CC[C@]2(C)[C@H]3C(=O)C=C4[C@@H]5C[C@@](C)(C(=O)O)CC[C@]5(C)CC[C@@]4(C)[C@]3(C)CC[C@@H]12` [Glycyrrhizic acid], the “normalized GFP fluorescence” value in test [1] is 0.122. The “normalized DsRed fluorescence” value in test [2] came out at 1.7.
Take `Nc1nc(O)c2ncn(CCC(CO)CO)c2n1`: in test [1], the “normalized GFP fluorescence” value came out at 0.331. In test [2], the “normalized DsRed fluorescence” value is 0.941.
As for `CN[C@@H]1[C@@H](O)[C@@H](O[C@@H]2[C@@H](O)[C@H](O[C@H]3OC(CN)=CC[C@H]3N)[C@@H](N)C[C@H]2N)OC[C@]1(C)O`, in test [1], the “normalized GFP fluorescence” value was 0.511. Also, the “normalized DsRed fluorescence” value in test [2] was found to be 0.916.
Take `COC(=O)C1=C(C)NC(C)=C(C(=O)OC(C)C)C1c1cccc2nonc12` (centres undefined): in test [1], the “normalized GFP fluorescence” value came to 0.00618. Besides, the “normalized DsRed fluorescence” value in test [2] amounted to 1.51.
Regarding `c1ccc(CN(CC2=NCCN2)c2ccccc2)cc1`, the “normalized GFP fluorescence” value in test [1] came out at 0.974. For the same compound, the “normalized DsRed fluorescence” value in test [2] is 0.762.
Regarding `CCCCC1C(=O)N(c2ccccc2)N(c2ccccc2)C1=O` [Phenylbutazone (Butazolidin, Butatron)], the “normalized GFP fluorescence” value in test [1] turned out to be 0.207. In test [2], the “normalized DsRed fluorescence” value was 0.436.
Turning to `CCCCCC(C)N` (centres undefined), the “normalized GFP fluorescence” value in test [1] amounted to 0.403. In addition, the “normalized DsRed fluorescence” value in test [2] came out at 0.663.
Regarding `CC(=O)OCC(=O)[C@@]1(O)CC[C@H]2[C@@H]3CCC4=CC(=O)CC[C@]4(C)[C@H]3C(=O)C[C@@]21C`, in test [1], the “normalized GFP fluorescence” value turned out to be 0.843. For the same compound, the “normalized DsRed fluorescence” value in test [2] amounted to 0.634.
In the case of `NS(=O)(=O)c1cc2c(cc1Cl)NCNS2(=O)=O`, the “normalized GFP fluorescence” value in test [1] was 0.562. In addition, in test [2], the “normalized DsRed fluorescence” value was determined as 0.865.
`N=C(N)N1CCc2ccccc2C1`: the “normalized GFP fluorescence” value in test [1] was 0.353. Further, the “normalized DsRed fluorescence” value in test [2] stood at 0.808.
Consider `C[C@@H]1NC(=O)[C@@H](N)CNC(=O)[C@H](C2CCNC(=N)N2)NC(=O)/C(=C/NC(N)=O)NC(=O)[C@H](CNC(=O)CC(N)CCCN)NC1=O.N=C1NCCC([C@@H]2NC(=O)/C(=C/NC(N)=O)NC(=O)[C@H](CNC(=O)CC(N)CCCN)NC(=O)[C@H](CO)NC(=O)[C@@H](N)CNC2=O)N1` (some centres undefined), for which, in test [1], the “normalized GFP fluorescence” value stood at 0.494. Also, in test [2], the “normalized DsRed fluorescence” value turned out to be 0.758.
With `C1CCC(C(CC2CCCCN2)C2CCCCC2)CC1` (centres undefined), the “normalized GFP fluorescence” value in test [1] was 0.000248. In addition, the “normalized DsRed fluorescence” value in test [2] turned out to be 0.0259.
`C1CNCCN1`: in test [1], the “normalized GFP fluorescence” value was 0.806. The “normalized DsRed fluorescence” value in test [2] turned out to be 0.885.
Regarding `Cn1cnc2c1c(=O)[nH]c(=O)n2C`, the “normalized GFP fluorescence” value in test [1] was 0.351. In test [2], the “normalized DsRed fluorescence” value was determined as 0.469.
Regarding `CC(C)NCC(O)COc1cccc2[nH]ccc12` (centres undefined), the “normalized GFP fluorescence” value in test [1] is 0.242. In addition, the “normalized DsRed fluorescence” value in test [2] was found to be 1.01.
The matching figures for `CC12CCC(CC1=O)C2(C)C` (centres undefined): 0.212 and 1.15.
Regarding `CCCCC(CC)COC(=O)C=Cc1ccc(OC)cc1` (centres undefined), the “normalized GFP fluorescence” value in test [1] is 0.289. For the same compound, the “normalized DsRed fluorescence” value in test [2] turned out to be 0.473.
On to `CCOC(=O)[C@H](CCc1ccccc1)N[C@H]1CCCN2CCC[C@@H](C(=O)O)N2C1=O` [Cilazapril monohydrate (Inhibace)], for which, in test [1], the “normalized GFP fluorescence” value worked out at 0.646. Besides, in test [2], the “normalized DsRed fluorescence” value was 0.59.
In the case of `NS(=O)(=O)Cc1noc2ccccc12` [Zonisamide], in test [1], the “normalized GFP fluorescence” value worked out at 0.595. Further, the “normalized DsRed fluorescence” value in test [2] was determined as 0.893.
For the compound `O=S(=O)(O)CCS`, the “normalized GFP fluorescence” value in test [1] was 0.0478. For the same compound, the “normalized DsRed fluorescence” value in test [2] worked out at 0.565.
In the case of `O=C(OCc1ccccc1)c1ccccc1`, in test [1], the “normalized GFP fluorescence” value came to 0.269. Further, the “normalized DsRed fluorescence” value in test [2] was found to be 0.596.
Take `CCCCCCOC(=O)NC(=N)c1ccc(NCc2nc3cc(C(=O)N(CCC(=O)OCC)c4ccccn4)ccc3n2C)cc1`: the “normalized GFP fluorescence” value in test [1] amounted to 0.00832. In test [2], the “normalized DsRed fluorescence” value was 0.473.
The matching figures for `O=C(CCCCCCC(=O)Nc1ccccc1)NO` [Vorinostat (SAHA)]: 0.386 and 0.944.
In the case of `CC(=O)c1ccc2c(c1)N(CCCN1CCN(CCO)CC1)c1ccccc1S2`, the “normalized GFP fluorescence” value in test [1] turned out to be 0.252. Also, the “normalized DsRed fluorescence” value in test [2] was 1.08.
Consider `CN(C)CC/C=C1/c2ccccc2COc2ccc(CC(=O)O)cc21` [Olopatadine hydrochloride (Opatanol)], for which the “normalized GFP fluorescence” value in test [1] worked out at 0.475. Further, the “normalized DsRed fluorescence” value in test [2] was found to be 0.587.
Taken in the same sequence, the figures for `CNCCCN1c2ccccc2CCc2ccccc21` were 0.0357 and 1.99.
Take `CCOC(=O)OC(C)OC(=O)[C@@H]1N2C(=O)[C@@H](NC(=O)[C@H](N)c3ccccc3)[C@H]2SC1(C)C` (some centres undefined): the “normalized GFP fluorescence” value in test [1] came to 0.00819. Also, in test [2], the “normalized DsRed fluorescence” value was 0.591.
Regarding `CCCS(=O)(=O)Nc1ccc(F)c(C(=O)c2c[nH]c3ncc(-c4ccc(Cl)cc4)cc23)c1F` [Vemurafenib (PLX4032)], the “normalized GFP fluorescence” value in test [1] was 0.416. Moreover, in test [2], the “normalized DsRed fluorescence” value was found to be 0.489.
The matching figures for `CN[C@@H]1[C@H](O)[C@H](NC)[C@H]2O[C@@]3(O)C(=O)C[C@@H](C)O[C@H]3O[C@@H]2[C@H]1O`: 0.198 and 0.555.
Taken in the same sequence, the figures for `CNC[C@@H](O)c1ccc(O)c(O)c1` [L-Adrenaline (Epinephrine)] were 0.385 and 0.715.
As for `O=C1NCC2(CCN(CCc3ccccc3)CC2)O1`, the “normalized GFP fluorescence” value in test [1] stood at 0.307. For the same compound, the “normalized DsRed fluorescence” value in test [2] was found to be 0.724.
For `O=c1ccn([C@@H]2O[C@H](CO)[C@@H](O)[C@H]2O)c(=O)[nH]1` [Uridine], the “normalized GFP fluorescence” value in test [1] stood at 0.265. Further, the “normalized DsRed fluorescence” value in test [2] is 0.849.
Turning to `CNC(=O)CN(CCN(CCN(CC(=O)O)CC(=O)NC)CC(=O)O)CC(=O)O.O.[Gd]` [Gadodiamide (Omniscan)], in test [1], the “normalized GFP fluorescence” value was determined as 0.443. Further, in test [2], the “normalized DsRed fluorescence” value is 0.566.
The matching figures for `O=C(/C=C/c1cccc(S(=O)(=O)Nc2ccccc2)c1)NO` [Belinostat (PXD101)]: 0.364 and 1.16.
